In the library only some 32% were active in any assay of this set; here they are far more common.
CYP2C9 inh = blocks human cytochrome P450 2C9 | hit rate 20% among 96,000 | CYP2C9 Supersomes, luciferin-H conversion, luminescence | P11712 | inhibition, % at 5 µM;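 active = blocking of liver enzyme CYP2C9 beyond about 50% at 5 µM, limit read from the data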
CYP2C19 inh = inhibitors of human CYP2C19 | CYP2C19 Supersomes, luciferin-H EGE luminescence, 30 min | inhibition, % at 5 µM | hit rate 21% among 96,000;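 active = CYP2C19 inhibition above a set limit at 5 µM in the primary screen, cut at about 50% in these data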
Target sequence (P33261 whole entry, looked up): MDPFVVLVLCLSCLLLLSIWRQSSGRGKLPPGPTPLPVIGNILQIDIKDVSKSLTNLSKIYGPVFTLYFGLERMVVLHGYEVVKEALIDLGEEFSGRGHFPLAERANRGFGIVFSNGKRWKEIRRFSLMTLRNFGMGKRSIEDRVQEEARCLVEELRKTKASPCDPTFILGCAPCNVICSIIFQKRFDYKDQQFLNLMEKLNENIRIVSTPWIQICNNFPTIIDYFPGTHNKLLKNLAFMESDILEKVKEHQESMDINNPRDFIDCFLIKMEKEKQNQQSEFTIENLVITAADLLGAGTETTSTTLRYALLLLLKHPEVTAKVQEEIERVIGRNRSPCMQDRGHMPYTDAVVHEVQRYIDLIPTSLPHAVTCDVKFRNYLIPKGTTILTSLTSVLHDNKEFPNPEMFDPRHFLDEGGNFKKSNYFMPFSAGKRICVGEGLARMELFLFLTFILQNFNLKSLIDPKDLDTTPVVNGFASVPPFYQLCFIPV
PostGolgi yeast = growth inhibition of a yeast mutant, post-Golgi transport screen; hit rate 0.9% among 98,000; post-Golgi transport phenotypic cell assay; inhibition, % at 10 µM;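 also: yeast cells grown in 1536-well plates; yeast grown about 18 h at 30C before absorbance read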
CYP2C19 act = increases human CYP2C19 enzyme activity; 96,000 tested, under 10 active; AID 1025; activation factor at 5 µM; recombinant CYP2C19, luciferin-H EGE luminescence; hits give high values; 0 = fully inhibited enzyme, 1 = untreated enzyme;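 active = activation factor of at least 2 at 5 µM in the primary screen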
PostGolgi ctrl = growth of the yeast control strain, post-Golgi counter-screen; efflux-deficient yeast background strain, growth absorbance A615, 16 h; inhibition, % at 10 µM; hit rate 5% among 98,000
CYP2C9 act = increases human cytochrome P450 2C9 activity. recombinant CYP2C9, luciferin-H conversion, luminescence; hits give high values; factor 1 = untreated enzyme, 0 = blocked. activation factor at 5 µM. P11712. AID 1024. hit rate 1.4% among 96,000;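 active = activation factor of 2 or more for CYP2C9 at a 5 µM dose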
Numbers stand for hits; - = inactive; . = not tested or not shown. Rule as the data show it, unless noted: active = inhibition above about 30%; inactive = the rest.

SMILES	CYP2C9 inh	CYP2C19 inh	PostGolgi yeast	CYP2C19 act	PostGolgi ctrl	CYP2C9 act
CN(c1ccc(C(=O)Nc2ccccc2C(F)(F)F)cc1)S(C)(=O)=O	-	-	-	-	-	-
N#Cc1c2c(c(N3CCN(c4ccccn4)CC3)n3c1nc1ccccc13)CCC2	54	59	.	-	.	-
COC(=O)c1ccccc1NC(=O)c1cc(-c2ccc(C)cc2)on1	-	-	-	-	-	-
COc1ccccc1C1CC(c2ccc(F)cc2)Nc2ncnn21 (configuration not stated)	-	-	-	-	-	-
Cc1ccc(S(=O)(=O)Nc2c(C)n(C)n(-c3ccccc3)c2=O)cc1	-	-	-	-	-	-
C=CCc1ccccc1OCC(O)CN(CC)CC (configuration not stated)	-	-	-	-	-	-
Cc1ccc(-c2csc(NC(=O)c3cccc(S(=O)(=O)N4CCN(C)CC4)c3)n2)cc1	-	97	-	-	-	-
CC(C)COc1ccc(CNC(=S)N/N=C/c2ccc([N+](=O)[O-])cc2)cc1	80	-	-	-	-	-
Cc1onc(-c2ccccc2)c1C(=O)NC(C)C	-	-	-	-	-	-
COc1ccc(NC(=O)CSc2nc(-c3ccncc3)nn2CC(=O)N2CCCC2)cc1	83	92	-	-	-	-
Cc1cccc(-n2c(SCC(=O)NCc3ccco3)nc3ccccc3c2=O)c1	-	-	-	-	-	-
O=C(OCc1ccco1)c1ccc(S(=O)(=O)N2CCCCC2)cc1	-	-	-	-	-	-
CCC(=O)n1nc(NCc2ccccc2OC)nc1NCc1ccccc1OC	51.8	-	-	-	-	-
Cc1cnn(C(=O)c2ccccc2Br)c1	-	-	-	-	-	-
O=C(CN1C(=O)COc2ccccc21)NCCCN1CCc2ccccc2C1	-	-	-	-	-	-
CCN(CC)CCCNC(=O)C1c2cc(OC)c(OC)cc2C(=O)N(C)C1c1cccs1 (configuration not stated)	-	74	-	-	-	-
Cc1ccc(NC(=O)c2cc(-c3cccc(O)c3)on2)cc1C	-	-	-	-	-	2.9
Cc1cccc(CS(=O)(=O)Cc2ccc(C(=O)NCc3cccnc3)o2)c1	-	82	-	-	-	-
CC1=CCC2C(=O)N(c3nc4ccccc4n3C)C(=O)C2C1 (configuration not stated)	-	-	-	-	-	-
CN(CC(=O)NCc1cccc(F)c1)C(=O)c1ccco1	-	-	-	-	-	-
CCOC(=O)c1sc(NC(=O)CSc2n[nH]c(-c3ccncc3)n2)c(C#N)c1C	50.6	-	-	-	-	-
Cc1cc(C(=O)OCC(=O)N2CCN(c3ccccc3)CC2)c2ccccc2n1	-	-	-	-	-	2.8
O=C(CCc1nc(-c2ccccc2)no1)NCc1ccco1	58.8	57.0	-	-	-	-
O=C(NCc1cccnc1)C1c2ccccc2C(=O)N1C1CCCCCC1 (configuration not stated)	-	68	-	-	-	-
CCOC(=O)c1c(N)c(C#N)cn1-c1ccccc1	-	-	-	-	-	-
SMILES	CYP2C9 inh	CYP2C19 inh	PostGolgi yeast	CYP2C19 act	PostGolgi ctrl	CYP2C9 act
CCCn1c(SCC(=O)NC(=O)Nc2ccc(C)cc2C)n[nH]c1=O	-	-	-	-	-	-
Cc1ccc(N(CC(=O)NC2CCCCCC2)S(=O)(=O)c2c(C)nn(C)c2C)cc1	-	-	-	-	-	-
C=CCNc1nc2c3ccccc3n(C(C)=O)c2s1	68	-	-	-	-	-
CCCC1=C(C(=O)OCC)C(c2ccc(F)cc2)n2ncnc2N1 (configuration not stated)	76	55	-	-	-	-
O=C(NC1CCCCC1)C1CC=CCC1C(=O)OCC(Cl)=C(Cl)Cl (configuration not stated)	-	-	-	-	-	-
CC(C)NC(=O)c1onc(CSc2ccc(F)c(F)c2)c1C(=O)O	76	-	-	-	-	-
CCCC(=O)OCC(=O)Nc1ccc(OC(F)F)cc1	-	59	-	-	-	-
Cc1ccc(C(=O)NCc2ccco2)cc1S(=O)(=O)N1CCCCC1	-	-	-	-	-	-
CN1C(=O)c2ccccc2N(C)C1c1ccc2c(c1)OCO2 (configuration not stated)	69	81	-	-	-	-
O=C(Nc1cccc(C(=O)N2CCN(Cc3ccccc3)CC2)c1)c1ccccc1	-	83	-	-	-	-
c1ccc(-n2nnnc2OCCOc2nnnn2-c2ccccc2)cc1	-	-	-	-	-	-
COC(=O)c1cc(NC(=O)CN2CCOCC2)cc(C(=O)OC)c1	-	-	-	-	-	-
CC12CN3CC(C)(CN(C1)C3c1ccc(Br)cc1)C2=O (configuration not stated)	-	-	-	-	-	-
Clc1ccc(Cn2ncc3c(NCc4ccccc4)ncnc32)cc1	-	-	-	-	40.6	-
Cc1ccc(N=Cc2c(O)n(C)c(=O)n(C)c2=O)nc1	-	-	-	-	-	-
CC(C)OC(=O)C(C#N)c1nc2ccccc2nc1N1CCCC1 (configuration not stated)	.	.	-	.	-	.
O=C(c1ccc2c(=O)n3c(nc2c1)CCCCC3)N1CCN(C(c2ccccc2)c2ccccc2)CC1	62	53	-	-	-	-
O=S(=O)(Nc1ccccc1)c1ccc(F)cc1	72	92	-	-	-	-
O=C(c1ccc(F)cc1)C1CCN(C(=O)NC2CCCCC2)CC1	-	-	-	-	-	-
O=C(C1CCCN(S(=O)(=O)c2cccc3nsnc23)C1)N1CCc2ccccc21 (configuration not stated)	74	52	-	-	-	-
O=C(COC(=O)c1ccccc1Oc1ccccc1)NCc1ccco1	56.3	-	-	-	-	-
O=S1(=O)CCC(N2CCOCC2)C1 (configuration not stated)	-	-	-	-	-	-
Cc1cc(C)c(C#N)c(Oc2ccc(O)cc2)n1	65	-	-	-	-	-
COc1ccc(S(=O)(=O)N2CCC(C(=O)N3CCCCC3)CC2)cc1OC	-	-	-	-	-	-
CC(C)COC(=O)N1CC(O)CC1C(=O)O (configuration not stated)	-	-	-	-	-	-
SMILES	CYP2C9 inh	CYP2C19 inh	PostGolgi yeast	CYP2C19 act	PostGolgi ctrl	CYP2C9 act
CCOC(=O)N1CCN(C(=O)CN(c2ccc(Oc3ccccc3)cc2)S(C)(=O)=O)CC1	86	70	-	-	-	-
O/N=C/c1ccccc1OCc1ccc(Cl)cc1	69	52	-	-	77	-
COc1ccc(CC(=S)N2CCOCC2)cc1	-	96	-	-	-	-
Cc1ccc(S(=O)(=O)Nc2cc(-c3nn(C)c(=O)c4ccccc34)ccc2N2CCOCC2)cc1	94	93	-	-	-	-
Cc1ccc(C(=O)O)cc1NC(=S)NC(=O)Cc1ccccc1	-	-	-	-	-	-
O=C1CC(N2CCN(c3ccc(F)cc3)CC2)C(=O)N1Cc1ccc(N2CCCC2=O)cc1 (configuration not stated)	-	-	-	-	-	-
CCCNc1nc(C)c(C(C)=O)cc1C#N	-	-	-	-	-	-

High-throughput results from PubChem BioAssay.
